An excerpt weighted towards active compounds, which were near 4.1% of everything screened.
DAX1 inh-1 – DAX1 (NR0B1) inhibitors, primary screen, cell-based, HEK293, Gal4-DAX1, luciferase luminescence; Nuclear receptor subfamily 0 group B member 1 (Homo sapiens), P51843; HEK293 Gal4-DAX1 luciferase reporter; inhibition, % at 6.75 µM; hit rate 0.99% among 340,000; AID 504766, 2011;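 active = inhibition above the mean over all tested compounds plus 3 SD, cut at about 4.2% in these data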;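 also: 0% = DAX1-transfected cells with DMSO and 100% = empty-vector control cells with DMSO; inhibition shows as a rise in luminescence from relieved DAX1 repression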
Target sequence (P51843 207-470 limits assumed): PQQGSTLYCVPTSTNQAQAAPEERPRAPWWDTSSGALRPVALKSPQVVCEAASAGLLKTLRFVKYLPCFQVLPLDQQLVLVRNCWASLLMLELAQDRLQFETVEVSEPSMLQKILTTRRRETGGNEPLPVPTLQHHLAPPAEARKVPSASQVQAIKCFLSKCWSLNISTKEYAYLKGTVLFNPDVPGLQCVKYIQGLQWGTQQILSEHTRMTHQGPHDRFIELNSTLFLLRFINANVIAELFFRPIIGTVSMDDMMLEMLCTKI
hgDAF12 agonist – H. glycines DAF-12 receptor agonists, primary screen, cell-based, luminescence, HEK293, GAL4 fusion, UAS-luciferase. HEK293 GAL4-hgDAF12 UAS-luciferase reporter, agonist luminescence; normalized to butyrate control. AID 687014, 2013. Nuclear hormone receptor DAF-12 (Heterodera glycines), GAL4 fusion. hit rate 1.8% among 370,000. activation, % at 6.8 µM;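 active = activation above a cutoff set at the mean of all screened compounds plus 3 SD, cut at about 10% in these data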;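 also: 0% = DMSO wells and 100% = sodium butyrate wells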
hcDAF-12 act – H. contortus DAF-12 nuclear receptor activators, primary screen, cell-based, luminescence, HEK293, lit1-tk-luc reporter; activation, % at 6.8 µM; hit rate 1.4% among 370,000; AID 652067, 2013; HEK293 hcDAF-12 lit1-tk-luc reporter; 0% DMSO, 100% Δ7-dafachronic acid;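 active = activation above the mean of all tested compounds plus 3 SD, cut at about 5.5% in these data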;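 also: 100% = response to 3 µM Δ7-dafachronic acid high control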
ssDAF12 agonist – S. stercoralis DAF-12 nuclear receptor activators, primary screen, cell-based, luminescence, HEK293, GRIP1 co-expression, lit1-tk-luc; Nuclear hormone receptor DAF-12 (Strongyloides stercoralis); HEK293 ssDAF-12/GRIP1 lit1-tk-luc reporter; % of 3 µM dafachronic acid response; activation, % at 6.8 µM; hit rate 1% among 370,000;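 active = activation above the mean over all tested compounds plus 3 SD, cut at about 0.9% in these data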;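 also: 0% = DMSO-only wells and 100% = 3 µM delta7-dafachronic acid wells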
DAX1 inh-2 – DAX1 (NR0B1) inhibitors on StAR promoter, primary screen, cell-based, luminescence, SF-1 (NR5A1), full-length DAX-1; HEK293T StAR-luciferase reporter, SF-1/DAX-1 repression relief; inhibition, % at 6.8 µM; hit rate 1.1% among 370,000;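 active = inhibition above the mean over all tested compounds plus 3 SD, cut at about 3.6% in these data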;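 also: 0% = DAX-1 cells with DMSO and 100% = cells lacking DAX-1 with DMSO; higher inhibition means more luminescence from relief of DAX-1 repression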
Active calls of the source: *; . = not tested or not shown.

SMILES	DAX1 inh-1	hgDAF12 agonist	hcDAF-12 act	ssDAF12 agonist	DAX1 inh-2
O=C(Cc1ccc(Br)cc1)N1CCOCC1	2	-1	1	0.9*	1
COc1ccc(C(=O)N/N=C(\C)CC(=O)Nc2ccc(N(C)C)cc2)c(OC)c1	4.7*	2	-1	-1	0
Cc1ccc(NC(=O)Nc2cccs2)cc1	0	11*	5	0	1
CCOC(=O)c1c(C)[nH]c(C(=O)NCC(c2ccco2)N2CCCCC2)c1C (centres undefined)	0	-1	-2	-1	0
O=[N+]([O-])c1cccc(/C=N/n2cnnc2)c1	6.3*	-2	1	0	1
CC(=O)Nc1cccc(Nc2cnccn2)c1	.	4	0	0	1
CCOC(=O)[C@]12CCCC=C1N(Cc1ccc(OC)cc1)C(=O)[C@@H]2CC(=O)NCc1ccccc1	.	0	-2	-1	0
CCN1CCCC1CNC(=O)c1[nH]c2ccc(OC)cc2c1C (centres undefined)	3	2	-1	-1	0
Cc1occc1C(=O)Nc1ccccc1NC(=O)c1ccoc1C	0	-2	2	-1	0
CCOC(=O)/C(C#N)=C\c1cn(C)c2ccccc12	0	-2	-1	-1	0
COC(=O)c1ccc(N/C=C/C(=O)c2ccccc2)cc1	4.5*	8	0	0	1
O=C1c2ccccc2C(=O)N1CN(C(=O)COc1ccc(Cl)cc1Cl)c1cccc(F)c1	0	2	5.9*	0	1
Cc1ccc(NC(=O)Cc2c[nH]c3ccccc23)cc1S(=O)(=O)N1CCCCCC1	0	3	6.2*	-1	0
COC(=O)[C@]12C[C@H](CC(=O)N3CCOCC3)C(=O)N(CCC3=CCCCC3)C1=C[C@H](C(C)(C)C)O[C@@H]2C	.	1	-1	-1	0
O=C1[C@@H](CCc2ccccc2)[C@@H]2c3cc4ccccc4cc3C=NN2[C@@H]2c3cc4ccccc4cc3C=NN12	.	-2	4	-1	-1
O=C(c1cnc(Cc2c[nH]c3ccccc23)c(I)c1)N1CCCCC1	.	1	1	1	0
CCN(CC)c1ccc(-c2nn3c(-c4ccccc4Cl)nnc3s2)cc1	.	-8	-4	-2	-2
N#Cc1ccccc1OCC(=O)NCC1(N2CCCCC2)CCCCC1	0	9	3	1.5*	1
CN1C(=O)[C@@]2(O[C@H]3C=CC=CN3C3=C2C(=O)CCC3)c2cccc(Br)c21	.	-2	-2	0.9*	-1
Cc1ccc(NC(=O)COc2ccc3c(c2)OCO3)c(C)c1	0	4	1	-1	3
COc1ccc(NC(=O)Nc2ccc(Br)c(C)c2)cc1	4.9*	2	-1	-2	1
COc1ccccc1CC(=O)NNS(=O)(=O)c1cccc([N+](=O)[O-])c1	0	-3	-1	-1	0
CCCc1nc2c3ccccc3ccn2c1Cc1ccc(OC)cc1C	.	1	3	1.0*	0
O=C(COc1cccc(Cl)c1)N/N=C\c1cc2ccccc2nc1Cl	1	-3	2	-1	0
Cc1cc(C(=O)C(=O)N(C)C)c(C)n1-c1ccc(Cl)c(Cl)c1	-1	-4	-2	-1	-1
SMILES	DAX1 inh-1	hgDAF12 agonist	hcDAF-12 act	ssDAF12 agonist	DAX1 inh-2
O=C(NNc1nc2cc3c(cc2s1)OCCO3)c1ccccc1	1	6	2	-1	1
O=C(N/N=C/c1ccncc1)c1ccc2c(c1)OCO2	0	11*	0	-1	1
COc1ccc2[nH]c(=O)c(CNc3ccccc3OC)cc2c1	4.5*	-1	3	-1	0
CN(C)c1cccc2c(S(=O)(=O)NC(=O)[C@H]3O[C@@H](n4ccc(=O)[nH]c4=O)[C@H](O)[C@@H]3O)cccc12	.	-5	-1	0	0
O=C(Cc1ccccc1)Nc1nnc(-c2cccnc2)s1	.	0	0	-1	0
COc1ccc(OC)c(C(=O)COC(=O)c2cccnc2Cl)c1	2	3	0	-1	0
CCc1ccccc1NC(=O)CN1C(=O)c2ccccc2S1(=O)=O	4.5*	-1	2	-1	0
CCN(CC)S(=O)(=O)c1ccc(N2CCCCC2)c(NC(=O)/C(C#N)=C/c2ccc(OC)cc2)c1	-1	0	6.3*	-1	0
COC(=O)c1ccc(CSc2nc3ccccc3o2)cc1	-1	10	2	1	2
Cc1ccc(S(=O)(=O)CCC(=O)N(CCCN2CCOCC2)c2nc3ccccc3s2)cc1	1	6	3	0	3
COc1cccc(OCc2cc(C(=O)N(C)Cc3nc(C)cs3)no2)c1	2	6	2	0	4.5*
O=C(NC(=S)Nc1ccc(Br)c(Cl)c1)C1CC1	1	2	5.8*	0	0
CC(=O)Oc1ccccc1C(=O)C=Cc1cccc([N+](=O)[O-])c1	-3	-12	0	-1	-4
Cc1cc(N=Nc2c(O)c3ccccc3[nH]c2=O)ccc1N=Nc1ccc(C(=O)N(C)C)cc1	1	3	4	0	0
Cn1c2ccccc2n2c(=O)cc(-c3ccccc3)c(C#N)c12	5.4*	4	0	-1	0
O=C(Cc1ccccc1[N+](=O)[O-])NCc1ccc(Cl)cc1	1	4	3	1.2*	1
COc1cccc(C=NNC(=S)NC2CC3CCC2C3)c1O (centres undefined)	.	7	4	0	4
COc1ccc(Nc2cc(C)nc3nc(C)nn23)cc1Cl	4.6*	-2	-1	-1	-1
CCCCc1c(-c2ccccc2OC)ncn1Cc1c(F)cccc1F	.	1	0	-1	1
COc1ccc(/C(C)=N/NC(=O)Cn2nc([N+](=O)[O-])cc2C)cc1	4.5*	5	0	-2	0
N#CCSc1ccccc1NC(=O)CN1C(=O)C2CC=CCC2C1=O (centres undefined)	1	5	4	2.3*	-5
C[C@@H]1CCN(C2CC2)S(=O)(=O)c2c(cccc2N2CCC[C@@H]2CO)O1	.	2	-1	0	0

Screening data from PubChem.
